Measured values: PubChem BioAssay
For some assays here: Measured potencies and affinities stand elsewhere. Calls of active or inactive are those of the source. Unless noted, how the calls were made is not given here.

Columns and labels:
[1] = antimalarial activity against Dd2 strain (AID 2302;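 active means growth inhibition above 50% at the single 2 µM test dose, taken to imply half-maximal potency below 2 µM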;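 further: 0% = DMSO untreated growth and 100% = chloroquine plus artemisinin killed control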); details: P. falciparum Dd2 in RBCs, LDH growth readout, 72 h; at 2 µM; hits give high values
[2] = human hepatoma cell viability loss – ATP luminescence, cytotoxicity control for P. falciparum antimalarial project, primary screen (AID 2303;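 active means inhibition above 50%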;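 further: 0% = DMSO wells and 100% = digitonin-killed cells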); details: HepG2 viability, 24-48 h, at 10 µM, hits give high values
[3] = target: L-lactate dehydrogenase (Plasmodium falciparum (isolate CDC / Honduras)) (UniProt Q27743); assay: PfLDH activity inhibition – cell lysate, 3D7 strain, counter-screen for P. falciparum growth inhibition project (AID 2304);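 further: 0% = vehicle and 100% = reference inhibitor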; details: P. falciparum 3D7 crude extract, LDH APAD/NBT absorbance; at 2 µM; hits give high values
Sequence of L-lactate dehydrogenase (Plasmodium falciparum (isolate CDC / Honduras)) (Q27743 whole entry, looked up): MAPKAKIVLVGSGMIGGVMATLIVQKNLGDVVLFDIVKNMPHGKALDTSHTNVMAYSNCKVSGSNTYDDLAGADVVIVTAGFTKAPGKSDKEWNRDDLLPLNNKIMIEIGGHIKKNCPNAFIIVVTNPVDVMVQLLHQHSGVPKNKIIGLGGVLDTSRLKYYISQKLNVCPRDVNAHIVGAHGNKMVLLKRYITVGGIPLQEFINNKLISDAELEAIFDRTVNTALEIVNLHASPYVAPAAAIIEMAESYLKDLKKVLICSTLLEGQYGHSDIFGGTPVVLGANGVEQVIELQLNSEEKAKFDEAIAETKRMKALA

[4] = inhibition of 3D7 malaria parasite growth – strain 3D7 (AID 2306);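 further: 0% = DMSO wells and 100% = chloroquine plus artemisinin control wells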; details: P. falciparum 3D7 erythrocytic growth, LDH absorbance, 72 h; at 2 µM; hits give high values
[5] = target: Calcium-dependent protein kinase 1 (Plasmodium falciparum (isolate 3D7)) (UniProt P62344); assay: PfCDPK1 kinase inhibitors, biochemical, TCAMS library (AID 1159585; cut-off not given, nearly all actives have IC50 up to about 0.98 µM;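 further: inhibitors leave more ATP so luminescence rises with inhibition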); details: recombinant PfCDPK1, Kinase-Glo ATP depletion luminescence
Sequence of Calcium-dependent protein kinase 1 (Plasmodium falciparum (isolate 3D7)) (P62344 whole entry, looked up): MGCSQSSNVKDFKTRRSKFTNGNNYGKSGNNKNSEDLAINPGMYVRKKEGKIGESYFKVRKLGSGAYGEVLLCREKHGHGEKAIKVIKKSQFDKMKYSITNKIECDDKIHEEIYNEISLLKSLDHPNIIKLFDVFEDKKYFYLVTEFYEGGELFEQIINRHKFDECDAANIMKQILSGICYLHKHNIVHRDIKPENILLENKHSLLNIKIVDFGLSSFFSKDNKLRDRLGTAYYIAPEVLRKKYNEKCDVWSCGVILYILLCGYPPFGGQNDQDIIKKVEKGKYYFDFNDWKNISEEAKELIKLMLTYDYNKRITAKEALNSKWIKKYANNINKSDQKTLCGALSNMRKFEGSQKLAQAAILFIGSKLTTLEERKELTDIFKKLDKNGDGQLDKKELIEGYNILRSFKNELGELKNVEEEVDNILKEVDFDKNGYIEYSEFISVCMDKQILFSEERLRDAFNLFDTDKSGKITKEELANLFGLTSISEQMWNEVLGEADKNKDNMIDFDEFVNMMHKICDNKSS

[6] = target: Plasmodium falciparum protein kinase 6 (PK6, PF3D7_1337100) (UniProt Q8IDW1); assay: PfPK6 kinase inhibitors, biochemical, TCAMS library (AID 1159586); details: recombinant PfPK6, Kinase-Glo ATP depletion luminescence
Sequence of Plasmodium falciparum protein kinase 6 (PK6, PF3D7_1337100) (Q8IDW1 1-305): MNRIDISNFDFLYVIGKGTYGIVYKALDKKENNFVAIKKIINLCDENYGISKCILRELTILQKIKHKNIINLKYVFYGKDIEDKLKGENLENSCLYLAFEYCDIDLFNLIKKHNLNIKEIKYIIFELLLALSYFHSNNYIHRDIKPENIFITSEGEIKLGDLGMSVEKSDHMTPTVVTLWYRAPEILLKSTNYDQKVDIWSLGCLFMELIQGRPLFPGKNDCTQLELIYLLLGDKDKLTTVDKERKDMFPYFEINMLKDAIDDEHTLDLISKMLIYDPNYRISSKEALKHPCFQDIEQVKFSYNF

[7] = target: Protein kinase 7 (PK7), Plasmodium falciparum 3D7 (PF3D7_0213400) (UniProt Q7YTF7); assay: inhibition of Plasmodium PK7 catalytic activity – biochemical, TCAMS antimalarial set, Kinase-Glo luminescence (AID 1159587); details: recombinant PfPK7, Kinase-Glo ATP depletion luminescence
Sequence of Protein kinase 7 (PK7), Plasmodium falciparum 3D7 (PF3D7_0213400) (Q7YTF7 1-343): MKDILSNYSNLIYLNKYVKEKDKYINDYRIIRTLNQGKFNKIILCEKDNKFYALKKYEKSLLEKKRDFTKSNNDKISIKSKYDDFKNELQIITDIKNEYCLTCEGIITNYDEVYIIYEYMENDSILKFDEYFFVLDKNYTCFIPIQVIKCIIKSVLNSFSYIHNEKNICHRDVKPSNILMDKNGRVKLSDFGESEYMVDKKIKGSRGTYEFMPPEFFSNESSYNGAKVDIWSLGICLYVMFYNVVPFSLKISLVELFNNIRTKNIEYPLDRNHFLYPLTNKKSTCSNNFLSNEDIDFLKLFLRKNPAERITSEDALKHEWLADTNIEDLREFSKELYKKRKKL

[8] = target: Calcium-dependent protein kinase 4 (Plasmodium falciparum (isolate 3D7)) (UniProt Q8IBS5); assay: PfCDPK4 kinase inhibitors, biochemical, TCAMS library (AID 1159588; cut-off not given, nearly all actives have IC50 up to about 0.91 µM); details: recombinant PfCDPK4, Kinase-Glo ATP depletion luminescence
Sequence of Calcium-dependent protein kinase 4 (Plasmodium falciparum (isolate 3D7)) (Q8IBS5 whole entry, looked up): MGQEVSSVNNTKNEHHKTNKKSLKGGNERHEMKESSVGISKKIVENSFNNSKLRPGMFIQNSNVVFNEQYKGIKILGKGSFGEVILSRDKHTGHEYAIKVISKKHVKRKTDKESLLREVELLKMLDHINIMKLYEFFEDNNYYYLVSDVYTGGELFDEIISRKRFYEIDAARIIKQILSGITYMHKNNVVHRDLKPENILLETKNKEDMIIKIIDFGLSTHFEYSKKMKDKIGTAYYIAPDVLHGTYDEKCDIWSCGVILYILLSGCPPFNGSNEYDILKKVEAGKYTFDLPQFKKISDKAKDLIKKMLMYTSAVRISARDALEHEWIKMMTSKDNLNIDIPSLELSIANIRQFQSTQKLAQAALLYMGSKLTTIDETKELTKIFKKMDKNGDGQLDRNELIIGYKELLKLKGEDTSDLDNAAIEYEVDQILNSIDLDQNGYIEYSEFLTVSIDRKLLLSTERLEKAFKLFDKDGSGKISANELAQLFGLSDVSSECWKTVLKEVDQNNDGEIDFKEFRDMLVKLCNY

O=C(NCCc1ccccc1)N(Cc1ccccc1-c1cccc(CNCc2ccc3c(c2)OCO3)c1)C1CCN(Cc2ccccc2)CC1
inactive: inhibition [2] 29% | inhibition [3] 5% | outcome [5] | outcome [6] | outcome [7] | outcome [8]
active: growth inhibition [1] 77% | growth inhibition [4] 93%

Cc1nc(-c2cccc(Nc3nccc(NCC(O)c4ccccc4C)n3)c2)cs1 (stereo not given)
inactive: growth inhibition [1] 14% | inhibition [2] 38% | inhibition [3] -2% | outcome [5] | outcome [6] | outcome [7] | outcome [8]
active: growth inhibition [4] 92%

Nc1cc(C(F)(F)F)ccc1Cl
inactive: growth inhibition [1] -1% | inhibition [2] 8% | inhibition [3] -1% | outcome [5] | outcome [6] | outcome [7] | outcome [8]
active: growth inhibition [4] 97%

Cn1nc(C(=O)N2CCC(c3[nH]ncc3Cc3ccccc3)CC2)c2ccccc2c1=O
inactive: inhibition [2] 5% | inhibition [3] -2% | outcome [5] | outcome [6] | outcome [7] | outcome [8]
active: growth inhibition [1] 95% | growth inhibition [4] 95%

O=C(Nc1cccc(CN2CCCN(Cc3cccc(O)c3)CC2)c1)c1cc2ccccc2s1
active: growth inhibition [1] 75% | growth inhibition [4] 101%
inactive: inhibition [2] 15% | inhibition [3] -4% | outcome [5] | outcome [6] | outcome [7] | outcome [8]

Cc1ccc(C(=O)N2CCN(Cc3nccs3)CC2)cc1
active: growth inhibition [4] 86%
inactive: growth inhibition [1] -2% | inhibition [2] -6% | inhibition [3] 0% | outcome [5] | outcome [6] | outcome [7] | outcome [8]

N#Cc1ccc2c(c1)CCN(CCC1CCC(NC(=O)Nc3ccncc3)CC1)C2 (stereo not given)
active: growth inhibition [4] 85%
inactive: growth inhibition [1] 3% | inhibition [2] 6% | inhibition [3] -4% | outcome [5] | outcome [6] | outcome [7] | outcome [8]

O=c1cc(NCCCNCc2ccc(Cl)c(Cl)c2)[nH]c2ccc(C(F)(F)F)cc12
inactive: inhibition [2] 10% | inhibition [3] -5% | outcome [5] | outcome [6] | outcome [7] | outcome [8]
active: growth inhibition [1] 68% | growth inhibition [4] 103%

C[C@@H](N=C(Nc1ccc(-c2ccccc2)cc1)Nc1ccc(C#N)cc1O)c1ccc(Br)cc1
active: growth inhibition [1] 95% | growth inhibition [4] 99%
inactive: inhibition [2] 9% | inhibition [3] 2% | outcome [5] | outcome [6] | outcome [7] | outcome [8]

O=C(CC1CCCC1)N(Cc1ccc(-c2ccc(CNC3Cc4ccccc4C3)cc2)cc1)CC1CCCCN1 (stereo not given)
active: growth inhibition [1] 86% | growth inhibition [4] 88%
inactive: inhibition [2] 41% | inhibition [3] -3% | outcome [5] | outcome [6] | outcome [7] | outcome [8]

O=C(Nc1ccc(N2CCC(Nc3ccccn3)CC2)cc1)c1cnc(Cl)c(Cl)c1
inactive: growth inhibition [1] 1% | inhibition [2] 46% | inhibition [3] 0% | outcome [5] | outcome [6] | outcome [7] | outcome [8]
active: growth inhibition [4] 83%

COc1cccc(C(=O)NCCOc2ccccc2)c1Oc1ccccc1
active: growth inhibition [1] 98% | growth inhibition [4] 98%
inactive: inhibition [2] 14% | inhibition [3] -4% | outcome [5] | outcome [6] | outcome [7] | outcome [8]

CC(=O)N1N=C(c2[nH]c3ccc(Br)cc3c2C)OC1c1ccccc1 (stereo not given)
active: growth inhibition [1] 68% | growth inhibition [4] 86%
inactive: inhibition [2] 8% | inhibition [3] 0% | outcome [5] | outcome [6] | outcome [7] | outcome [8]

CCn1ccc2c(N3CCCCS3(=O)=O)cc(C(=O)N[C@@H](Cc3ccccc3)[C@H](O)CNC(C)(C)CCCC(C)C)cc21
active: growth inhibition [1] 98% | growth inhibition [4] 96%
inactive: inhibition [2] 23% | inhibition [3] -6% | outcome [5] | outcome [6] | outcome [7] | outcome [8]

FC(F)(F)c1cccc(CCNc2nccc(NCc3ccccc3Cl)n2)c1
inactive: growth inhibition [1] 38% | inhibition [2] 31% | inhibition [3] 1% | outcome [5] | outcome [6] | outcome [7] | outcome [8]
active: growth inhibition [4] 89%

O=C(NCCc1ccccc1F)c1cc(Br)cc(N2CCN(c3ccncc3)CC2)c1
active: growth inhibition [1] 67% | growth inhibition [4] 97%
inactive: inhibition [2] 29% | inhibition [3] -2% | outcome [5] | outcome [6] | outcome [7] | outcome [8]

C=CCn1c(=N)n(CC(O)c2ccc(Cl)c(Cl)c2)c2ccccc21 (stereo not given)
inactive: inhibition [2] 15% | inhibition [3] 1% | outcome [5] | outcome [6] | outcome [7] | outcome [8]
active: growth inhibition [1] 80% | growth inhibition [4] 91%

Nc1nc(N)c2c(ccc3c2ccn3CCCC(F)(F)F)n1
inactive: growth inhibition [1] 34% | inhibition [3] 0% | outcome [5] | outcome [6] | outcome [7] | outcome [8]
active: inhibition [2] 66% | growth inhibition [4] 97%

CCc1sc(N2CCN(C)CC2)nc1C(=O)NCCc1ccc(Cl)c(Cl)c1
inactive: growth inhibition [1] 49% | inhibition [2] 5% | inhibition [3] 5% | outcome [5] | outcome [6] | outcome [7] | outcome [8]
active: growth inhibition [4] 92%

O=C(Nc1cccc(-c2ccc(CN3CCCC3)cc2)c1)c1ccc(F)cc1
inactive: growth inhibition [1] 9% | inhibition [2] 23% | inhibition [3] 4% | outcome [5] | outcome [6] | outcome [7] | outcome [8]
active: growth inhibition [4] 92%

CCOC(=O)C(C)(C)Oc1ccc(CN(Cc2ccc(CC(C)C)cc2)C(=O)Nc2ccc(F)cc2F)c(OC)c1
active: growth inhibition [1] 96% | growth inhibition [4] 97%
inactive: inhibition [2] 5% | inhibition [3] -8% | outcome [5] | outcome [6] | outcome [7] | outcome [8]

Cc1cc(N[C@@H](CC(C)C)C(=O)NCc2cccc(F)c2)nc(Nc2ccccc2)n1
active: growth inhibition [1] 76% | growth inhibition [4] 100%
inactive: inhibition [2] -5% | inhibition [3] 2% | outcome [5] | outcome [6] | outcome [7] | outcome [8]

COc1ccc2ncc(Cl)c([C@H](O)CN3CCC(NCc4cc5c(cn4)OCCO5)CC3)c2c1
inactive: inhibition [2] 10% | inhibition [3] 1% | outcome [5] | outcome [6] | outcome [7] | outcome [8]
active: growth inhibition [1] 100% | growth inhibition [4] 100%

COc1ccc(-c2ccc(NC(=O)c3cccc(Cl)c3)cc2)cc1CN1CCCN(C)CC1
active: growth inhibition [1] 50% | growth inhibition [4] 95%
inactive: inhibition [2] 48% | inhibition [3] 8% | outcome [5] | outcome [6] | outcome [7] | outcome [8]

CCN1CCc2c1cc(C(=O)N[C@@H](Cc1ccccc1)[C@H](O)CNC(C)(C)c1cccc(C(F)(F)F)c1)cc2N1CCCCS1(=O)=O
active: growth inhibition [1] 99% | growth inhibition [4] 100%
inactive: inhibition [2] 6% | inhibition [3] -1% | outcome [5] | outcome [6] | outcome [7] | outcome [8]

CCCNCc1ccc(-c2ccc(CN(C(=O)c3nn(-c4ccccc4)nc3C)C3CC3)cc2)nc1
active: growth inhibition [4] 101%
inactive: growth inhibition [1] -3% | inhibition [2] 23% | inhibition [3] -2% | outcome [5] | outcome [6] | outcome [7] | outcome [8]

Cc1cc(OCCCNc2nc(NCCc3ccc(O)cc3)nc(N3CCNCC3)n2)c(Cl)c(C)c1Cl
active: inhibition [2] 54% | growth inhibition [4] 99%
inactive: growth inhibition [1] 8% | inhibition [3] 5% | outcome [5] | outcome [6] | outcome [7] | outcome [8]

CCc1cc(-c2onc(C(F)(F)F)c2-c2ccccc2)c(O)cc1OC
active: growth inhibition [1] 73% | growth inhibition [4] 98%
inactive: inhibition [2] 16% | inhibition [3] -2% | outcome [5] | outcome [6] | outcome [7] | outcome [8]

O=C(Nc1cc(Cl)cc(Cl)c1)c1cnn(-c2ccc(F)cc2)c1C1CCNCC1
active: growth inhibition [4] 90%
inactive: growth inhibition [1] -1% | inhibition [2] 13% | inhibition [3] -2% | outcome [5] | outcome [6] | outcome [7] | outcome [8]

C[C@@H](NC(=O)c1nn(-c2ccc(Cl)cc2)c(=O)c2ccccc12)C(C)(C)C
inactive: growth inhibition [1] 20% | inhibition [2] 7% | inhibition [3] -2% | outcome [5] | outcome [6] | outcome [7] | outcome [8]
active: growth inhibition [4] 95%

COc1ccc(C2CC(c3ccccc3)=NN2C(=O)c2ccc(Br)o2)cc1 (stereo not given)
active: growth inhibition [4] 96%
inactive: growth inhibition [1] 45% | inhibition [2] 6% | inhibition [3] -6% | outcome [5] | outcome [6] | outcome [7] | outcome [8]

COc1c(C2CCN(CCCCNC(=O)c3cc(-c4ccc(C#N)cc4)n[nH]3)CC2)ccc2c1CCCC2
active: growth inhibition [4] 86%
inactive: growth inhibition [1] 15% | inhibition [2] 36% | inhibition [3] -6% | outcome [5] | outcome [6] | outcome [7] | outcome [8]

CCOC(=O)c1ccc(NC(=O)Nc2ccc(-c3cccc(-c4nc5ccc(F)cc5[nH]4)c3)cc2)cc1
active: growth inhibition [1] 100% | inhibition [2] 98% | growth inhibition [4] 102%
inactive: inhibition [3] 2% | outcome [5] | outcome [6] | outcome [7] | outcome [8]

CCOc1cc(C)ccc1C1CCN(CCCCNC(=O)c2nc(-c3ccc(C(F)(F)F)cc3)[nH]c2C)CC1
active: growth inhibition [1] 98% | growth inhibition [4] 100%
inactive: inhibition [2] 30% | inhibition [3] -5% | outcome [5] | outcome [6] | outcome [7] | outcome [8]

O=C(Nc1ccc2nc3n(c(=O)c2c1)CCCCC3)C(=O)N1CCC(Cc2ccccc2)CC1
inactive: inhibition [2] 12% | inhibition [3] 0% | outcome [5] | outcome [6] | outcome [7] | outcome [8]
active: growth inhibition [1] 70% | growth inhibition [4] 91%

CS(=O)(=O)CCNC(=O)c1ccc(-c2cc3c(Nc4ccc5c(cnn5Cc5ccccc5)c4)ncnc3cn2)o1
inactive: growth inhibition [1] 46% | inhibition [2] 6% | inhibition [3] -1% | outcome [5] | outcome [6] | outcome [7] | outcome [8]
active: growth inhibition [4] 97%

COc1cc(/C=C/C(=O)NCC(CCNc2cc(=O)c3ccccc3[nH]2)NCc2cc(Br)cc(Br)c2)cc(OC)c1 (stereo not given)
active: growth inhibition [4] 90%
inactive: growth inhibition [1] 28% | inhibition [2] -11% | inhibition [3] -4% | outcome [5] | outcome [6] | outcome [7] | outcome [8]

CS(=O)(=O)CCNCc1nc(-c2ccc3c(Nc4ccc(F)c(O)c4)ccnc3c2)cs1
inactive: inhibition [2] -10% | inhibition [3] 3% | outcome [5] | outcome [6] | outcome [7] | outcome [8]
active: growth inhibition [1] 84% | growth inhibition [4] 95%

CCOc1ccc2nc(NC(=O)c3csnn3)sc2c1
inactive: inhibition [2] 6% | inhibition [3] 1% | outcome [5] | outcome [6] | outcome [7] | outcome [8]
active: growth inhibition [1] 98% | growth inhibition [4] 100%

CC(C)C[C@H](NC(=O)c1ccc(OCCN2CCOCC2)cc1)C(=O)N[C@H](/C=N/N1CC(=O)NC1=O)CCc1ccccc1
active: growth inhibition [1] 67% | growth inhibition [4] 88%
inactive: inhibition [2] 10% | inhibition [3] 0% | outcome [5] | outcome [6] | outcome [7] | outcome [8]
